These results are taken from the supplement of paper PMC10646978.

± gives the standard deviation.

This experiment has as its system RAW-Dual (murine macrophage reporter line). Briefly: IRF reporter (Lucia luciferase) activity fold change vs agonist alone; higher = enhanced IRF activity. To be noted: modulator concentration 10 µM; agonist: 3'3'-cGAMP 10 ug/mL. A digest of the protocol:
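Compound reached 10 μM final in each well by pin transfer, onto RAW-Dual murine macrophage reporter cells seeded at 50 000 per well in 384-well plates. After 1 hour at 37 °C, the cells were stimulated overnight with a PRR agonist. SEAP in the supernatant was read with QUANTI-Blue at 620 nm absorbance for NF-κB, and Lucia luciferase was read with QUANTI-Luc luminescence for IRF. Each signal was turned into fold change against the mean agonist-only control on the same plate, and two replicate plates were averaged with propagated errors.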
In the case of `COC12CC(COC(=O)c3cncc(Br)c3)CN(C)C1Cc1cn(C)c3cccc2c13` (stereo not drawn), the IRF reporter was 0.905 ± 0.065. In the case of `CCOC(=O)c1ccccc1-c1ccc(C=C2C(=O)NC(=O)N(c3ccccc3C)C2=O)o1`, the IRF reporter is 0.655 ± 0.023.

For the compound `c1cc2c(cc1C1OCC3C(c4ccc5c(c4)OCO5)OCC13)OCO2` (stereo not drawn), the IRF reporter was 0.841 ± 0.041. Regarding `CCN(CC)CCNC(=O)C(O)(c1ccccc1)c1ccccc1`, the IRF reporter turned out to be 0.968 ± 0.076. As to `COc1cc2c(cc1OC)C1CC(=O)C(CC(C)C)CN1CC2` (stereo not drawn), the IRF reporter came to 0.983 ± 0.065.

Consider `O=C1CCC(=O)N1C1CC2CCC(C1)N2C(=O)Cc1cccc2ccccc12` (stereo not drawn), for which the IRF reporter was 1.08 ± 0.066. The result for `CCOc1cc(C=C2C(=O)NC(=O)NC2=O)ccc1OCc1c(Cl)cccc1Cl` reads 1.07 ± 0.038; that for `CCC1(O)C(=O)OCc2c1cc1n(c2=O)Cc2cc3ccccc3nc2-1` (stereo not drawn), 1.04 ± 0.033. For `CCC1(c2cccc(O)c2)CCCCN(C)C1.Cl` (stereo not drawn), the IRF reporter was 1.08 ± 0.088.

In the case of `CC(C)c1ccc2c(c1O)CCC1C3=C(CCC21C)C(=O)OC3` (stereo not drawn), the IRF reporter was 0.939 ± 0.029.

Take `COc1cc(OC)c(OC)cc1C=O`: the IRF reporter amounted to 0.794 ± 0.027. Under `COc1ccc(CCNCc2ccc3ccccc3c2)cc1OC` stands 0.893 ± 0.045.

`COC(=O)COc1ccc(C=C2C(=O)NC(=S)N(c3cccc(Cl)c3Cl)C2=O)cc1OC`: the IRF reporter is 0.909 ± 0.048.

On to `CC(C)N(CCC(C(N)=O)(c1ccccc1)c1ccccn1)C(C)C` (stereo not drawn), for which the IRF reporter was found to be 0.849 ± 0.064. For the compound `COc1ccc(CNCCc2c[nH]c3ccccc23)c(OC)c1C`, the IRF reporter was found to be 1.4 ± 0.048. As to `CCOC(=O)Nc1ccc(NCc2ccc(F)cc2)cc1N`, the IRF reporter was 0.893 ± 0.044. Regarding `O=Cc1cn(Cc2cccc3ccccc23)c2ccccc12`, the IRF reporter was determined as 1.09 ± 0.03. Regarding `C1CCc2nnnn2CC1` [Prestw-162], the IRF reporter is 0.941 ± 0.039.

For the compound `O=C(O)COc1cc(Cl)c(Cl)cc1Cl`, the IRF reporter amounted to 1.02 ± 0.039. Regarding `NC(=O)Cn1c(Cc2ccccc2Cl)nc2ccccc21`, the IRF reporter is 0.996 ± 0.06. Under `CC(=O)CC(c1ccccc1)c1c(OC(C)=O)c2ccccc2oc1=O` (stereo not drawn) stands 0.908 ± 0.03; under `CCC1(C)CC(=O)NC(=O)C1`, 0.899 ± 0.073; under `CN1C(=O)NC(=O)C(=Cc2ccc([N+](=O)[O-])s2)C1=O`, 0.895 ± 0.098. Turning to `CC(C(O)c1ccccc1)N(C)C` (stereo not drawn), the IRF reporter is 0.995 ± 0.031.

As for `Cc1c(NC=C2C(=O)NC(=O)NC2=O)c(=O)n(-c2ccccc2)n1C`, the IRF reporter was 1.01 ± 0.029. `CCC1(c2c[nH]cn2)Cc2ccccc2C1.Cl`: the IRF reporter came to 1 ± 0.05. In the case of `CC(=O)OC1CN2CCC1CC2.Cl` (stereo not drawn), the IRF reporter turned out to be 0.914 ± 0.052. As to `COc1ccc(CN2CCNCC2)c(OC)c1OC.Cl.Cl`, the IRF reporter was determined as 0.921 ± 0.042. As for `CCOc1cc(C=C2N=C(c3cccc(C)c3)OC2=O)ccc1OC(=O)Cc1ccccc1`, the IRF reporter is 0.8 ± 0.024.

Regarding `CCCCCn1c(=O)c(C(=O)NCc2cccnc2)c(O)c2ccccc21`, the IRF reporter was found to be 1.02 ± 0.04. Under `CN1CC(CNC(=O)OCc2ccccc2)CC2c3cccc4c3c(cn4C)CC21` (stereo not drawn) stands 0.986 ± 0.034; under `CCNc1nc(Cl)nc(NC(C)C)n1`, 1.01 ± 0.032; under `ClC(Cl)=C(c1ccc(Cl)cc1)c1ccc(Cl)cc1`, 0.961 ± 0.055. Under `CC(=O)Oc1ccc(C=Cc2cc(OC(C)=O)cc(OC(C)=O)c2)cc1` stands 0.87 ± 0.029; under `COc1ccc2c(c1O)-c1c(OC)c(OC)cc3c1C(C2)N(C)CC3` (stereo not drawn), 0.903 ± 0.046. Turning to `Cc1cccc(-n2c(C)nc3ccccc3c2=O)n1`, the IRF reporter was 1.02 ± 0.041.

With `O=C1NC(=O)C(=Cc2cccn2-c2ccc(Br)cc2)C(=O)N1`, the IRF reporter was determined as 0.876 ± 0.094.

Take `COc1cc(CNCCc2c[nH]c3ccccc23)cc(OC)c1O`: the IRF reporter stood at 0.93 ± 0.043.
